Shown are actives, neighbours in structure and some others; about 7.1% of the full set was active somewhere.
MCF10A rereplic – DNA re-replication induction in MCF 10a cells; MCF 10A DNA re-replication, Hoechst nuclear intensity, 48 h; Potency, µM (series often up to 46.1 µM), for the others: at the highest dose activity, positive = re-replication, hits mostly activators; AID 624296; 2.9% of 350,000 active; note: potency is the fitted concentration of half-maximal effect; % of control where 0% means no effect; nearly all actives have a fitted effect of over 50% in size
PINK1 expr mod – modulators of PINK1 expression; PINK1 immunofluorescence, high-content cytometry, 24 h; Potency, µM (titrated, usually from 76.6 µM), without a hit: at the top dose activation (PINK1 increase), usual class: activators; 0.2% of 410,000 active; AID 624263; active = well fitted activation curve with a large enough effect; inconclusive = small, poorly fitted or top-dose-only effect; cell line not stated here; note: potency is the fitted concentration of half-maximal effect; % of control where 0% means no effect; nearly all actives have a fitted effect of over 65% in size
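PINK1 protein level read as immunofluorescence by microplate cytometer in a fixed, stained stable cell line after 24 h exposure to five compound concentrations, with CCCP as control.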
IL1B secr inh – inhibitors of inflammasome signaling (IL-1 beta secretion) | AID 743279 | THP-1 LPS/ATP IL-1B secretion, AlphaLISA, 16 h; stronger effect = lower value | 4.7% of 360,000 active | activity change, % at 57.5 µM; in the data active = activity change below about -50%; inconclusive = mostly about -30% to -49%; note: % is set by controls: 0 for no effect and ±100 for the full control effect
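Secreted IL-1B measured by AlphaLISA bead assay after 16 h compound exposure of THP-1 cells; compounds (final up to 57.5 uM) added 1 h before LPS (250 ng/mL) and ATP (1.25 mM) stimulation; lower signal means less secretion.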
ATXN viability – viability counter-screen for ATXN expression inhibitors; S2 cells (HEK-293 line with an ATXN2-luciferase reporter) viability, CellTiter-Fluor protease fluorescence, 24 h; Potency, µM (highest dose often 56.7 µM), usual class: cytotoxic; 0.49% of 400,000 active; note: potency is the fitted concentration of half-maximal effect; nearly all actives have a fitted effect of over 40% in size
ATXN2 expr inh – reduces ATXN2 reporter expression in HEK-293 cells | HEK-293 ATXN2-luciferase reporter, luminescence, 24 h | Potency, µM (titrated, usually from 57 µM), without a hit: at the highest dose activity change, negative = inhibition, usual class: inhibitors | 0.72% of 360,000 active | AID 1745845; note: potency is the fitted concentration of half-maximal effect; % is set by controls: 0 for no effect and ±100 for the full control effect; nearly all actives have a fitted effect of over 55% in size
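qHTS (up to 57 uM final) was run with 24 h compound exposure of reporter cells at 37 °C. Each well was multiplexed: SteadyGlo luminescence measured ATXN2-luciferase expression after a fluorogenic Gly-Phe-AFC viability readout (25 uM final).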
SW480 rerep – induces DNA re-replication in SW480 colon adenocarcinoma cells | SW480 DNA re-replication, Hoechst DNA content imaging, 48 h | Potency, µM (highest dose often 46.1 µM), for the others: top-dose re-replication activation, most hits filed as activators | 1.8% of 340,000 active; note: potency is the fitted concentration of half-maximal effect; % of control where 0% means no effect; nearly all actives have a fitted effect of over 55% in size
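Readout is total intensity of Hoechst-stained nuclei, excited at 405 nm and collected at 500-530 nm. Compound treatment lasted 48 hr at 37 C in 5% CO2 before staining.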
Numbers without * were called inactive; i = inactive; ? = inconclusive; . = not tested or not shown; [ ] = another dose, or the depositor's remark. Unless noted, calls come from the whole dose curve; as a rule, active = well fitted curve in the direction sought with a large enough effect; inconclusive = small, poorly fitted or top-dose-only effect, or another doubt; inactive = no such curve, though single readings can be large; an effect the other way counts as inactive or inconclusive.

SMILES	MCF10A rereplic	PINK1 expr mod	IL1B secr inh	ATXN viability	ATXN2 expr inh	SW480 rerep
COc1ccc(C(=O)CSc2nnc(Cc3ccccc3)o2)cc1	-8%	0%[38.3 µM]	-9	i	-17%	7%
CCc1nc2ccc(C(=O)N3CCN(C(=O)c4ccco4)CC3)cn2c1N(C)Cc1cccs1	.	1%	20	i	-6%	.
CCOC(=O)c1c(C)oc2c1c(C(c1cccnc1)N1CCOCC1)c(O)c1ccccc12 (configuration not stated)	?	0%	-110*	.	?	-2%[9.22 µM]
COC(=O)c1nc2nc(-c3cccs3)cc(C(F)(F)F)n2n1	-10%	0%	7	i	5%	0.52µM*
C#CCOCCOCCOCCNc1nc(N2CCN(C(=O)CCCCCCCCCCNC(=O)[C@H](CCCCN)n3cc(CCCC(=O)O)nn3)CC2)nc(N2CCN(C(=O)CCCCCCCCCCNC(=O)[C@H](CCCN=C(N)N)n3cc(C[C@@H](C)CC)nn3)CC2)n1	?	0%	-73*	28µM*	?	-6%
Oc1[nH]c2ccc(Br)cc2c1N=Nc1ccc(F)cc1	-3%	15%	19	i	19%	1%
O=C(C1CCN(S(=O)(=O)c2c(Cl)cccc2Cl)CC1)N1CCCCCCC1	0%	0%	-20	.	4%	4.1µM*
Cc1ccc(NC(=O)Cn2c(=O)n(CC3CCCO3)c(=O)c3ccccc32)cc1 (configuration not stated)	.	1%	.	i	-5%	.
Cc1ccc(Cl)cc1N1CCN(C(=O)CCS(=O)(=O)c2ccc3c(c2)NC(=O)CO3)CC1	?	0%	-53*	i	?	-29%
O=c1c(-c2cc(F)cc(F)c2)nc2cnc(N3CCNCC3)nc2n1CCc1ccccc1	.	3%	.	.	.	.
CC1=C(c2ccc(Cl)cc2)S(=O)(=O)NC1=NCCCN1CCN(c2cc(C)ccc2C)CC1	.	-1%	.	.	.	.
O=c1oc2ccccc2nc1/C=C(O)/C=C\c1ccccc1	?	-2%	-54*	i	7%	3%
Cc1sc2nc3c(C(=O)N4CCCC4)cc(C(=O)c4ccccc4O)cn3c(=O)c2c1C	9%	1%	?	?	-31%	3%
CCCn1nc(NS(=O)(=O)c2cccc3nonc23)c2cc3cccc(C)c3nc21	?	1%	13	i	.	12%
Cc1ccc2nc(NC(=O)c3ccccc3F)sc2c1	24%	6%	6	i	63%	0%[9.22 µM]
CN(C)CCCn1c(N)c(S(=O)(=O)c2ccccc2)c2nc3ccccc3nc21	23µM*	15%	-27	i	-27%	?
COc1ccccc1NC(=O)COc1cc(Br)c(CNCCCN2CCOCC2)cc1OC	?	1%	-53*	i	-17%	25%
CC(=NNC(=S)N1CCN(c2ccccn2)CC1)c1ccccn1	0%	-3%	41	i	-22%	?
COC(=O)c1c(NC(=O)/C=C/C(=O)O)sc(Cc2ccccc2)c1C	15µM*	-3%	-111*	i	?	?
CC1=C(\C=C/C(C)=C/C=C\C(C)=C\C(=O)O)C(C)(C)CCC1	.	.	.	i	.	.
Cc1ccccc1-c1noc(N)c1C#N	16µM*	-7%[38.3 µM]	-28	i	34%	5.2µM*
Cc1sc2c(c1C)c(=O)n(-c1ccccc1)c(=O)n2CC(=O)c1ccc(Cl)cc1	.	1%	.	i	-16%	.
COc1cc(OCc2ccccc2)c(OC)c(OCc2ccccc2)c1	16µM*	4%	4	i	6%	?
COc1ccc(/C=C/c2nc3ccccc3n2C)cc1	15%	-1%	-73*	i	?	1%
O=C1CCCC2=C1C(c1cccc(Br)c1)n1nc(-c3ccco3)nc1N2 (configuration not stated)	1%	2%	-94*	i	-4%	3%
CC1=C(C(=O)Nc2ccccc2)C(c2ccccc2C)n2nc(SCC(=O)c3ccc(C)cc3)nc2N1 (configuration not stated)	.	4%	.	i	-6%	.
CN(C)CCOc1ccc(-c2nc(-c3ccc4c(c3)CCC4=NO)c(-c3ccncc3)[nH]2)cc1	.	.	.	.	0%	.

Bioassay records (PubChem)
